Source: PubChem BioAssay (EPA / NIEHS)
Records with an inconclusive call do not appear. A structure can be active in one record and inactive in another. Active and inactive are the calls of the source. How the source made its calls: active means hit-call score of the fitted dose curve at least 0.9, where 1 is the maximum; inconclusive means response in the unintended direction; inactive means score below 0.9.

biological target: chimpanzee Androgen Receptor (AR), AR (gene 747460) (UniProt O97775); experiment: NVS_NR_cAR: NovaScreen (NVS) Nuclear Receptor Binding Assay for chimpanzee Androgen Receptor (AR) (AID 2283346);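 further: radioligand displacement from AR measured by scintillation counting in a cell-free assay; a loss of bound radioligand signal versus DMSO counts as binding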
Sequence (O97775 whole entry, looked up): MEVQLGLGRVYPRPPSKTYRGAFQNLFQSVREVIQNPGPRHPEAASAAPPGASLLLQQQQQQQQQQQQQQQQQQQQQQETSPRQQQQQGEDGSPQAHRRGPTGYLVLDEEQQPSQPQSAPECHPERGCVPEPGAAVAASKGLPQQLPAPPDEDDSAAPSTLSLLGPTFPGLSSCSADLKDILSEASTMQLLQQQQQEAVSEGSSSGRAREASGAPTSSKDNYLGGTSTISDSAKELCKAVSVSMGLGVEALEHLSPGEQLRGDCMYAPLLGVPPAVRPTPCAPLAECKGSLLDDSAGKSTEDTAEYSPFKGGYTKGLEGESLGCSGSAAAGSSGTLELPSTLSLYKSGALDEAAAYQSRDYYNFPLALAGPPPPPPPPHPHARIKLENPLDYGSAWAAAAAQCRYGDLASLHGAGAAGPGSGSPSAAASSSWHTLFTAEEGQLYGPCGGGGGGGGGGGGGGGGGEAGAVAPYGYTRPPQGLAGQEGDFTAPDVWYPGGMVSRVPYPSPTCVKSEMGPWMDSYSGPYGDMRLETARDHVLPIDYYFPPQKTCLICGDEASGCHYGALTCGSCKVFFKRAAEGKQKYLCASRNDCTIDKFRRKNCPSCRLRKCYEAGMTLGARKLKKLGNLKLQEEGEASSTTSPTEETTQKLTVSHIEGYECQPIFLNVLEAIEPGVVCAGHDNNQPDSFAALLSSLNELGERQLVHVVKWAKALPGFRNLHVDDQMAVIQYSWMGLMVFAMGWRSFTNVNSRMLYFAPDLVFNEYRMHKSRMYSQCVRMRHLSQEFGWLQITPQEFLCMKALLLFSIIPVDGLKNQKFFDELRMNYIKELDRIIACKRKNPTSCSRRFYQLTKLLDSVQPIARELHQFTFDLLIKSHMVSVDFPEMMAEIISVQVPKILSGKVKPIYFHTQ
Procedure, shortened: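 Radioligand binding to chimpanzee AR expressed in Sf9/Sf21 cells, cell-free, measured 72 h after dosing by lysate-based scintillation counting. Loss of signal vs DMSO; initial duplicate screen at 25 uM, actives retested in concentration series.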

Structure (SMILES) | AC50 | outcome
C=CC(=O)OCC(C)OCC(C)OCC(C)OC(=O)C=C (configuration not stated) | 6.29 µM (active) | 
N#Cc1ccc(C(c2ccc(C#N)cc2)n2cncn2)cc1 | 7.43 µM (active) | 
CCCCCC[C@@H](O)C/C=C\CCCCCCCC(=O)OCC(O)CO (some centres not stated) |  | inactive
CC(C)c1cc(C(C)C)cc(C(C)C)c1 |  | inactive
O=c1c(O)c(-c2ccc(O)cc2O)oc2cc(O)cc(O)c12 | 9.55 µM (active) | 
C=C[Si](OCCOC)(OCCOC)OCCOC |  | inactive
CCOC(=O)/C=C\C(=O)OCC | 5 µM (active) | 
CN(C)c1ccc2nc3ccc(=[N+](C)C)cc-3sc2c1 | 11.2 µM (active) | 
CC1(C)CC(O)CC(C)(C)N1[O] |  | inactive
Oc1ccccc1Cc1ccccc1O | 25 µM (active) | 

biological target: Estrogen receptor (Homo sapiens) (UniProt P03372); experiment: NVS_NR_hER: NovaScreen (NVS) Nuclear Receptor Binding Assay for human Estrogen Receptor (ER) (AID 2283348)
Sequence (P03372 whole entry, looked up, the tested form may be a part): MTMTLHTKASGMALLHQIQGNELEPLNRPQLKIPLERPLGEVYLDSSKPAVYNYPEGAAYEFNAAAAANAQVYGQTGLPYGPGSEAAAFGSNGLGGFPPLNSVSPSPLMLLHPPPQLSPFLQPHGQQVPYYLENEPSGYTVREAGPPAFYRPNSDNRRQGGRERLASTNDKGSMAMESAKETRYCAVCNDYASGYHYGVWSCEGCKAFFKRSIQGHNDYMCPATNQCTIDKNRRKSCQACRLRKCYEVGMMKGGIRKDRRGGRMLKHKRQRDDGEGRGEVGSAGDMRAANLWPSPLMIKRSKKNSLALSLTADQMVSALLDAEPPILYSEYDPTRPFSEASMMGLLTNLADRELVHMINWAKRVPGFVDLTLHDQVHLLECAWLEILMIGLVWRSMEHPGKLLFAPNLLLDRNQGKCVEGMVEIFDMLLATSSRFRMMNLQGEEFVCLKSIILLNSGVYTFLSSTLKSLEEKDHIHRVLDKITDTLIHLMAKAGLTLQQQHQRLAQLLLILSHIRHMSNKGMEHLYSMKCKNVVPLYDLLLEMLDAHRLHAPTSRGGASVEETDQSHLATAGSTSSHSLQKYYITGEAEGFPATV
Procedure, shortened: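 MCF7-derived receptor extract, radiolabelled ligand, competitive displacement. Read: scintillation counts at 18 h. DMSO = negative control/baseline. Primary 25 uM duplicate; follow-up concentration–response.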

Structure (SMILES) | outcome | AC50
Nc1ccc(O)c([N+](=O)[O-])c1 | inactive | 
CCCCCCCCCCCCc1ccc(O)cc1 |  | 11 µM (active)
CCCCOC(=O)CCC(C)=O | inactive | 
C=CC(=O)OCC(C)OCC(C)OCC(C)OC(=O)C=C (configuration not stated) | inactive | 
N#Cc1ccc(C2CCCc3cncn32)cc1 (configuration not stated) |  | 4.33 µM (active)
CCCCCCCCCCCCCCCCCCOS(=O)(=O)O | inactive | 
COc1ccc(-c2coc3cc(O)cc(O)c3c2=O)cc1 |  | 0.642 µM (active)
CC(C)c1ccc(O)c(C(C)C)c1 | inactive | 
c1ccc(Nc2cccc3ccccc23)cc1 | inactive | 
CC(C)=CCCC(C)=CC#N | inactive | 
N#Cc1ccc(C(c2ccc(C#N)cc2)n2cncn2)cc1 | inactive | 
N=C1C=CC(=C(c2ccc(N)cc2)c2ccc(N)cc2)C=C1 | inactive | 
Cc1cc(C)n(CO)n1 | inactive | 
O=c1c(O)c(-c2ccc(O)cc2O)oc2cc(O)cc(O)c12 |  | 4.3 µM (active)
C=CC(=O)OCCCCCCOC(=O)C=C | inactive | 
CCCCCCCOC(=O)c1ccc(O)cc1 |  | 3.5 µM (active)
O=S(=O)(O)c1ccc(Nc2nc(Nc3ccc(C=Cc4ccc(Nc5nc(Nc6ccc(S(=O)(=O)O)cc6)nc(N(CCO)CCO)n5)cc4S(=O)(=O)O)c(S(=O)(=O)O)c3)nc(N(CCO)CCO)n2)cc1 | inactive | 
CC(C)(c1ccccc1)c1ccc(Nc2ccc(C(C)(C)c3ccccc3)cc2)cc1 | inactive | 
Oc1ccc(/C=C/c2cc(O)cc(O)c2)cc1 | inactive | 2.52 µM (active)
C[Si](C)(C)N[Si](C)(C)C | inactive | 
CC(=O)OCc1ccccc1 | inactive | 
CO[Si](C)(C)OC | inactive | 
Oc1ccccc1Cc1ccccc1O | inactive | 
O=C(Nc1ccccc1)c1cc(Cl)ccc1O | inactive | 

biological target: Estrogen receptor (Homo sapiens) (UniProt P03372); experiment: OT_ER_ERaERa_1440: Odyssey Thera (OT) 24-hour HEK293T Protein-Complementation Assay for Estrogen Receptor-alpha/-alpha Homodimer (AID 2283349);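 further: hits raise fluorescence above DMSO for agonists and antagonists alike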
Procedure, shortened: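 Cells (HEK293T) carrying the fragment-tagged ERα LBD (aa 310-547) pair are treated with chemical for 24 hours. Nuclear and/or cytoplasmic fluorescence is then quantified on a laser scanning cytometer. Activity is scored as signal gain against DMSO.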

Structure (SMILES) | outcome | AC50
O=C(O)C1CCC(C(=O)O)CC1 (configuration not stated) | inactive | 
N#Cc1ccc(C2CCCc3cncn32)cc1 (configuration not stated) | inactive | 
CCCCCCCCCCCCCCCCCCOS(=O)(=O)O | inactive | 
COc1ccc(-c2coc3cc(O)cc(O)c3c2=O)cc1 |  | 13.7 µM (active)
CC(C)c1ccc(O)c(C(C)C)c1 | inactive | 
c1ccc(Nc2cccc3ccccc23)cc1 |  | 63.1 µM (active)
CC(C)=CCCC(C)=CC#N | inactive | 
N#Cc1ccc(C(c2ccc(C#N)cc2)n2cncn2)cc1 | inactive | 
CCCCCCOC(=O)CCCCC(=O)OCCCCCC | inactive | 
Cc1cc(C)n(CO)n1 | inactive | 
CCCCCC[C@@H](O)C/C=C\CCCCCCCC(=O)OCC(O)CO (some centres not stated) | inactive | 
CC(C)c1cc(C(C)C)cc(C(C)C)c1 | inactive | 
O=c1c(O)c(-c2ccc(O)cc2O)oc2cc(O)cc(O)c12 | inactive | 
CCCCCCCOC(=O)c1ccc(O)cc1 |  | 12.3 µM (active)
CC(C)(c1ccccc1)c1ccc(Nc2ccc(C(C)(C)c3ccccc3)cc2)cc1 | inactive | 
C=C[Si](OCCOC)(OCCOC)OCCOC | inactive | 
CCCCCCCCC(CO)CCCCCC (configuration not stated) | inactive | 
CCCCNS(=O)(=O)c1ccc(C)cc1 | inactive | 
C[Si](C)(C)N[Si](C)(C)C | inactive | 
CC(=O)OCc1ccccc1 | inactive | 
C=CCOC(=O)c1ccc(C(=O)OCC=C)c(C(=O)OCC=C)c1 | inactive | 
CN(C)c1ccc2nc3ccc(=[N+](C)C)cc-3sc2c1 | inactive | 
CO[Si](C)(C)OC | inactive | 
Oc1ccccc1Cc1ccccc1O | inactive | 
CC(C)(C)C1CCC(=O)CC1 | inactive | 
O=C(Nc1ccccc1)c1cc(Cl)ccc1O | inactive | 
CCOC(=O)C1=NOC(c2ccccc2)(c2ccccc2)C1 | inactive | 

biological target: Estrogen receptor (Homo sapiens) (UniProt P03372); experiment: OT_ER_ERaERa_0480: Odyssey Thera (OT) 8-hour HEK293T Protein-Complementation Assay for Estrogen Receptor-alpha/-alpha Homodimer (AID 2283351);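 further: rise in fluorescence from reassembled reporter fragments on ERα LBD homodimer in nucleus or whole cell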
Procedure, shortened: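 Cells were treated for 8 hours, then imaged on a laser scanning plate cytometer. Complementation of reporter fragments fused to the human ERα ligand-binding domain (residues 310-547) in HEK293T gave fluorescence, and gain of signal over vehicle was fitted.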

Structure (SMILES) | outcome | AC50
O=C(O)C1CCC(C(=O)O)CC1 (configuration not stated) | inactive | 
COc1ccc(-c2coc3cc(O)cc(O)c3c2=O)cc1 |  | 12.3 µM (active)
c1ccc(Nc2cccc3ccccc23)cc1 |  | 35.2 µM (active)
CC(C)=CCCC(C)=CC#N | inactive | 
N#Cc1ccc(C(c2ccc(C#N)cc2)n2cncn2)cc1 | inactive | 
CCCCCCOC(=O)CCCCC(=O)OCCCCCC | inactive | 
CCCCCC[C@@H](O)C/C=C\CCCCCCCC(=O)OCC(O)CO (some centres not stated) | inactive | 
O=c1c(O)c(-c2ccc(O)cc2O)oc2cc(O)cc(O)c12 | inactive | 
C=C[Si](OCCOC)(OCCOC)OCCOC | inactive | 
CCCCNS(=O)(=O)c1ccc(C)cc1 | inactive | 
C[Si](C)(C)N[Si](C)(C)C | inactive | 
CN(C)c1ccc2nc3ccc(=[N+](C)C)cc-3sc2c1 |  | 50 µM (active)
CO[Si](C)(C)OC | inactive | 
Oc1ccccc1Cc1ccccc1O | inactive | 
CCOC(=O)C1=NOC(c2ccccc2)(c2ccccc2)C1 | inactive | 
